HT1080NT lethal = kills 2HG-producing HT-1080-NT fibrosarcoma cells. AID 686970. 360,000 compounds, 1.6% hits. Potency, µM (titrated, usually from 46.1 µM), actives largely listed as cytotoxic. HT-1080-NT fibrosarcoma viability, CellTiter-Glo ATP luminescence, 48 h;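 further: NT is the 2HG producing partner of a matched IDH1 knockdown line; nearly all actives have a fitted effect of over 55% in size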
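Fibrosarcoma NT cells, 750 per well in 5% FBS RPMI, were exposed to compound for 48 hours. Viability: CellTiter-Glo luminescence.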
HT1080 IDH1KD tx = kills HT-1080 cells with IDH1 knockdown. 360,000 compounds, 2% hits. HT-1080 IDH1 knockdown viability, ATP luminescence, 48 h. Potency, µM (highest dose often 46.1 µM), actives largely listed as cytotoxic
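Knockdown cells (IDH1KD HT-1080) received compounds 2 h after plating at 750 cells/well and were kept 48 h at 37 °C in 5% FBS RPMI. A CellTiter-Glo luminescence read gave % activity for curve fitting.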
IL-1B inflam inh = inflammasome signaling inhibition, IL-1 beta readout; THP-1 LPS/ATP IL-1B secretion, AlphaLISA, 16 h; active compounds read low; activity change, % at 57.5 µM; 360,000 compounds, 4.7% hits; in the data active means activity change below about -50%; inconclusive means mostly about -30% to -49%
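Secreted IL-1B measured by AlphaLISA bead assay after 16 h compound exposure of THP-1 cells; compounds (final up to 57.5 uM) added 1 h before LPS (250 ng/mL) and ATP (1.25 mM) stimulation; lower signal means less secretion.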
DT40 TDP1 CPT = growth inhibition of DT40 Tdp1-/-;hTDP1 cells with camptothecin (screen for TDP1 inhibitors); chicken DT40 Tdp1-/-;hTDP1 cells + 20 nM CPT, ATP luminescence, 48 h; Potency, µM (highest dose often 46.2 µM), usual class: inhibitors; 420,000 compounds, 12% hits; AID 686979; further: nearly all actives have a fitted effect of over 55% in size
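Cell growth measured by CellTiter-Glo luminescence after a minimum 48 h, 37 C compound exposure with 20 nM CPT in Tdp1-knockout DT40 cells stably expressing hTDP1, seeded 400/well; qHTS titration format.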
TDP1 cell noCPT = qHTS for Inhibitors of human tyrosyl-DNA phosphodiesterase 1 (TDP1): qHTS in cells in absence of CPT; DT40 Tdp1-/- hTDP1 cells, no CPT, ATP luminescence, 48 h; Potency, µM (series often up to 46.2 µM), actives largely listed as inhibitors; 420,000 compounds, 15% hits; further: nearly all actives have a fitted effect of over 55% in size
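Chicken DT40 Tdp1-/- cells complemented with human TDP1, screened without camptothecin (DMSO vehicle only), 400 cells/well. Compounds pin-transferred, cells incubated at 37 °C for at least 48 hr. Growth read as ATP-dependent luminescence (CellTiter-Glo, 30 min at RT).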
Numbers stand for hits; 0 = inactive; ? = inconclusive; - = no result given; [ ] = dose if it differs, or a comment. The list is not random: actives were taken first. Their share in the collection is about 19%. Unless noted, the call rests on the fitted dose curve; in most records, active means well fitted curve in the direction sought with a large enough effect; inconclusive means small, poorly fitted or top-dose-only effect, or another doubt; inactive means no such curve, though single readings can be large; an effect the other way counts as inactive or inconclusive.

SMILES | HT1080NT lethal | HT1080 IDH1KD tx | IL-1B inflam inh | DT40 TDP1 CPT | TDP1 cell noCPT
Cc1nn(CCCC(=O)Nc2cc(Oc3ccccc3)cc([N+](=O)[O-])c2)c(C)c1[N+](=O)[O-] | 0 | 0 | -50 | ? | ?
NC(=O)c1ccsc1NC(=O)COC(=O)c1c(F)cccc1Cl | 0[9.24 µM] | 0 | 0 | ? | 8.2µM
O=C(NN(c1ccccc1)c1ccccc1)c1ccccc1F | 0 | 0 | 0 | 0 | 0
COc1cc(NC(=O)CSc2nnc3c4ccccc4n(C)c3n2)cc(OC)c1OC | 0 | 0 | - | 0 | ?
Cc1oc2cc3oc(=O)c(CCC(=O)NCCCN4CCOCC4)c(C)c3cc2c1C | 0 | 0 | ? | 23µM | ?
CCOC(=O)Cc1ccc(Nc2nc(NCc3cccs3)nc3ccsc23)cc1 | ? | 0 | -84 | 21µM | 21µM
COc1ccc(F)cc1C(=O)C1CCCN(Cc2c[nH]c3ccccc23)C1 (configuration not stated) | 0 | 0 | ? | 4.11µM | 4.61µM
Cc1ccc(S(=O)(=O)N2CCN(C(=O)COC(=O)CCCOc3ccccc3)CC2)c(C)c1 | 0 | 0 | 0 | 0 | 0
CCOc1cccc(/C=C/c2ccc3cccc(O)c3n2)c1O | 0 | ? | -97.2 | 14.6µM | 20.6µM
COc1ccc(NC(=O)CN(C)C(=O)CNC(=O)c2ccc3ccccc3c2)cc1 | 0 | 0 | 0 | 0 | 0
Cc1c(C(N)=O)sc2ncn(CC(=O)N3CCC(C)CC3)c(=O)c12 | 0 | 0 | 0 | 0 | 0
COc1ccc(-c2oc3c(c2-c2cnc(OC)nc2)C(O)CC3)cc1 (configuration not stated) | 0 | 0 | 0 | ? | ?
O=C(CN1CCCCC1)NC(=O)NC1CCCCC1 | 0 | 0 | 0 | 0 | 0
CCn1c2ccccc2c2cc(C3C(C#N)=C(N)Oc4n[nH]c(COC)c43)ccc21 (configuration not stated) | 11µM | 8.9µM | ? | ? | 26µM
COc1ccc(CN2C[C@H](Sc3nc4ccccc4[nH]3)C[C@H]2C(=O)N(C)C)c2ccccc12 | - | - | - | 0[9.04 µM] | 0
O=C(NCc1cccs1)c1cnc(Cl)c(Cl)c1 | 0 | 0 | 0 | 0 | 0
CCOc1ccc(C(=O)N2CCC(c3nc(-c4ccc(S(=O)(=O)N5CCCC5)cc4)no3)CC2)cc1 | - | - | - | 21µM | 23µM
COc1ccc(-c2ccnc(-c3ccc(O)cc3)n2)cc1 | 4.1µM | 1.5µM | 0 | 1.6µM | 1.8µM
COc1ccc(OC)c2sc(N(Cc3cccnc3)C(=O)c3ccco3)nc12 | - | - | - | ? | 21µM
COc1cccc(C2(CC(=O)N3CCC(c4nc5ccc(F)cc5[nH]4)CC3)CC(=O)N(C)C2=O)c1 (configuration not stated) | - | - | - | 0 | 0
COc1cc(CNc2cccc3[nH]c(C(F)(F)F)nc23)cc(OC)c1 | 0 | 0 | 0 | 23.1µM | 25.9µM
COc1cccc(/C=C/C(=O)c2cccc([N+](=O)[O-])c2)c1 | 0 | 0 | 0 | ? | ?
CCN(CC(=O)Nc1ccccc1OC)C(=O)C1CCCC1 | 0 | 0 | 0 | 0 | 0
Cc1cccc(NC(=O)Nc2nnc([C@@H]3C[C@H](O)[C@@H](CO)O3)s2)c1 | 0 | 0 | 0 | ? | 0
CC1CCN(c2nc3c(c(=O)n(C)c(=O)n3C)n2Cc2ccccc2)CC1 | 0 | 0[9.24 µM] | -62 | 0 | ?
SMILES | HT1080NT lethal | HT1080 IDH1KD tx | IL-1B inflam inh | DT40 TDP1 CPT | TDP1 cell noCPT
CCOc1ccc(NS(=O)(=O)c2ccc(C(=O)NCC(c3ccc(OC)cc3)N3CCCC3)cc2)cc1 (configuration not stated) | 0 | 0 | 0 | ? | 13µM
CN(C(=O)Nc1ccc(Cl)cc1Cl)[C@H]1c2cc(Br)ccc2OC[C@H]1CO | ? | ? | -73 | ? | 0
O=C1Nc2cc3c(cc2C1=O)sc1ccccc13 | 0 | 0 | - | 21µM | 29µM
COc1ccc(NC(=O)CN(C)C(=O)c2cc(-c3ccccc3)nc3ccccc23)cc1 | 0 | 0 | ? | ? | 15µM
Cc1cccc(NC(=O)CSCC(=O)Nc2ccc(S(=O)(=O)N3CCCC3)cc2)c1 | 0 | 0 | 0 | 0 | 0
COc1ccc(S(=O)(=O)Nc2nnc(Cc3ccc(OC)c(OC)c3)s2)cc1 | 0 | 0 | 0 | 0 | 0
NC(=O)C1(N2CCCCC2)CCN(Cc2ccc(Br)cc2)CC1 | 0 | 0 | 0 | ? | 16µM
COc1ccc(N2CCN(C(=O)c3ccc(NS(=O)(=O)c4ccc(F)c(F)c4)cc3)CC2)cc1 | 0 | 0 | 0 | ? | ?
CC1(C)C2(Cl)C(Cl)C(Cl)C(Cl)(C(Cl)Cl)C1(Cl)C2Cl (configuration not stated) | - | - | - | 0 | 0
Cc1[nH]c2ccccc2c1/C=N/NC(=O)c1cc(-c2ccncc2)nc2ccccc12 | ? | 4.6µM | 0 | 5.8µM | 5.2µM
CCCn1c(N/N=C\C=C\c2ccccc2)nc2c1c(=O)[nH]c(=O)n2C | 0 | 0 | 0 | 14.6µM | 16.4µM
O=c1c(-c2ccc(F)cc2)nc2cnc(Nc3ccccc3)nc2n1Cc1cccs1 | - | - | - | 0 | ?
COc1ccccc1NC(=O)NC1(C(=O)NCC2CCCO2)CCCCC1 (configuration not stated) | 0 | 0 | 0 | 0 | 0
CCOc1ccc(-n2c(CC)nc3c(cnn3-c3ccc(Cl)cc3)c2=O)cc1 | - | - | - | 16.4µM | 14.6µM
CC1CCN(CCCNC(=O)c2cc3c(=O)n(C)c4ccccc4c3n2C)CC1 | 0 | 0 | -66 | 23µM | 33µM
CCO[C@H]1OC(C(=O)N2CCN(Cc3ccccc3)CC2)=C[C@@H](c2ccc(C(F)(F)F)cc2)[C@@H]1CCCO | 0 | 0 | -60 | 21µM | 15µM
C=CCC[C@@H](Cc1ccc(F)cc1)C(=O)OC[C@@H](NC(=O)[C@@H](CC=C)CC(=O)N(CCO)Cc1ccccc1)c1ccccc1 | 21µM | ? | -67 | 15µM | 26µM
O=C(c1ccccc1)c1cnc2ccc(Cl)cc2c1N1CCOCC1 | 0 | 0 | 0 | 0 | 0
CC(=O)c1c(O)cc(O)cc1CC(=O)O | 0 | 0 | 0 | 0 | 0
COC(=O)c1cn(C(=O)c2ccc(OC)cc2)c2ccccc12 | ? | 4.6µM | 0 | 8.2µM | 4.6µM
Cc1cccc(OCC(=O)Nc2ccccc2N2CCN(C)CC2)c1 | 0 | 0 | 0 | 0 | ?
C/C(=C/c1ccccc1)C(=O)N1CCC(C)CC1 | 0 | 0 | ? | 0 | 0
Cc1cc(Br)cc(/C=N/NC(=O)c2ccc3c(c2)OCO3)c1O | ? | 16.4µM | 0 | 18.4µM | 23.1µM
CCOC(=O)[C@]12CCC=C1N(Cc1ccco1)C(=O)[C@H](CC(=O)NCCCCc1ccccc1)C2 | 0 | 0 | 0 | ? | ?
O=C(COCc1cc(-c2cccs2)on1)N1CCN(c2cccc(Cl)c2)CC1 | - | - | - | 23µM | 12µM
C/C(=N\Nc1cc(N2CCOCC2)ncn1)c1ccccc1 | 0 | 0 | -79 | 23µM | ?
CCOC(=O)c1ccc(NC(=O)CCn2c(=O)c3cccn3c3cccnc32)cc1 | - | - | - | 21µM | ?

Assay outcomes: PubChem BioAssay, National Center for Advancing Translational Sciences (NCATS)
